Screens deposited in PubChem BioAssay by National Center for Advancing Translational Sciences (NCATS).
NIH3T3 tox: NIH 3T3 cell cytotoxicity. NIH 3T3 viability, CellTiter-Glo ATP luminescence, 48-72 h. Potency, µM (doses to about 96.7 µM), for the others: at the highest dose activity change, negative = cytotoxicity, hits mostly inhibitors. actives 4.3% (n = 94,000); further: on the % scale 0 is the no-effect control and ±100 the full control effect; nearly all actives have a fitted effect of over 55% in size
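Luminescent ATP readout (CellTiter-Glo, 10 min RT) after 48 or 72 hr compound exposure of NIH 3T3 cells seeded at 400 cells/well in 1536-well format; quantitative HTS.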
FLuc inh-1: Photinus pyralis luciferase inhibition | P08659 | purified P. pyralis luciferase, luminescence, biochemical | Potency, µM (highest dose often 115 µM), usual class: inhibitors | actives 2.5% (n = 76,000); further: on the % scale 0 is the no-effect control and ±100 the full control effect; nearly all actives have a fitted effect of over 65% in size
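Luminescence read by CCD imager after adding enzyme (10nM final) to wells holding compound, titrated in qHTS. Substrates 10uM each D-luciferin and ATP; buffer 50mM Tris acetate pH 7.5, 10mM Mg acetate, Tween-20, BSA.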
NPR1 antag: human Npr1 receptor antagonism. HEK293 hNpr1 GloSensor cGMP, ANP-stimulated luminescence. Potency, µM (titrated, usually from 46.3 µM), without a hit: at the highest dose activity change, negative = inhibition, usual class: inhibitors. actives 1.6% (n = 76,000). AID 1347048; calls by dose curve; further: on the % scale 0 is the no-effect control and ±100 the full control effect; nearly all actives have a fitted effect of over 60% in size
Target sequence (P16066 whole entry, looked up): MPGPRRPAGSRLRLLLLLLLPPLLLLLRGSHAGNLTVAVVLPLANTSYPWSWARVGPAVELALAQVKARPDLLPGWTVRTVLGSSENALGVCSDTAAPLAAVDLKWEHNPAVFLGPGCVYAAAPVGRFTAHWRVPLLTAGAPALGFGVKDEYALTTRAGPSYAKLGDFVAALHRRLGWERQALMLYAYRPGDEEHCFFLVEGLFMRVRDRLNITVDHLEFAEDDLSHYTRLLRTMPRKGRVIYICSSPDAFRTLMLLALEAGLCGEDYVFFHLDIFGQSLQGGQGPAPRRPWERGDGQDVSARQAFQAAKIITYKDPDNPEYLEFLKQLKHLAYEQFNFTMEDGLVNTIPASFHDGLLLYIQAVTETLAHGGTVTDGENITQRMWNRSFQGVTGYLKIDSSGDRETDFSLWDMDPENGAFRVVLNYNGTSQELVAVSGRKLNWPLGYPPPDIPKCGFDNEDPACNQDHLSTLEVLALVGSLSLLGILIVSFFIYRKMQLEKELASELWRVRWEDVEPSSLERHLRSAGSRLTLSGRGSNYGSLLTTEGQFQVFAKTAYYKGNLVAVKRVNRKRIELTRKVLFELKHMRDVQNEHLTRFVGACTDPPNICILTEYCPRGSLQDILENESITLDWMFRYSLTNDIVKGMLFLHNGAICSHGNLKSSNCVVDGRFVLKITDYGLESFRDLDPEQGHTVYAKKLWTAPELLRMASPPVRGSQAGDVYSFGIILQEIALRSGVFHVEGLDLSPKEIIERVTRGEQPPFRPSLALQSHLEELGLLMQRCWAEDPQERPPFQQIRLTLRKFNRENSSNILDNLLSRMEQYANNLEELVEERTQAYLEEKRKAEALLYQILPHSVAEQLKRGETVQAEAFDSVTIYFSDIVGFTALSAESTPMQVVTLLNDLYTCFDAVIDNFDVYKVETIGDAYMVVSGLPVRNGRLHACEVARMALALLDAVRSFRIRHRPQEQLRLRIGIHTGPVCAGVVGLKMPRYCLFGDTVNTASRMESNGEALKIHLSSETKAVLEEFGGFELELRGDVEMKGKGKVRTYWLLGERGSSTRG
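Compound pre-incubated 30 min at room temperature on GloSensor-loaded HEK293 cells stably carrying hNpr1 and the pGS-40F cGMP biosensor. Stimulation uses hNppA at 0.1 nM final; luminescence is taken at baseline and 20 min post-agonist.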
HEK293 tox: HEK 293 cell cytotoxicity; HEK 293 viability, ATP luminescence (CellTiter-Glo), 48-72 h; Potency, µM (highest dose often 115 µM), without a hit: at the highest dose activity change, negative = cytotoxicity, actives largely listed as inhibitors; actives 6.6% (n = 94,000); further: on the % scale 0 is the no-effect control and ±100 the full control effect; nearly all actives have a fitted effect of over 60% in size
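Luminescence from cellular ATP, measured with CellTiter-Glo, indicates HEK 293 viability. Cells plated at 250 cells/well are treated with compound for 48 or 72 hr at 37 degree Celsius before reagent addition.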
FLuc SDR -ATP: binders stabilizing firefly luciferase, without ATP; shares compounds with FLuc inh-1; Purified FLuc-C-HiBiT, Nano-Glo HiBiT luminescence, no ATP; Potency, µM (series often up to 32.7 µM), for the others: at the highest dose activation (signal gain), actives largely listed as activators; actives 7.8% (n = 1,300); further: nearly all actives have a fitted effect of over 55% in size
FLuc SDR ATP: stabilizes firefly luciferase with ATP present; shares compounds with FLuc inh-1; purified FLuc-C-HiBiT + ATP, HiBiT complementation luminescence; Potency, µM (top dose mostly 32.7 µM), for inactives: at the top dose activation (gain of signal), hits mostly activators; actives 8.7% (n = 1,300); AID 1963319;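 further: signal reports ligand binding via conformational change of the enzyme rather than luciferase catalysis; % of control where 0% means no effect; nearly all actives have a fitted effect of over 55% in size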
FLuc inh-2: inhibitors of firefly luciferase enzymatic activity; actives 42% (n = 1,300); purified FLuc-C-HiBiT enzyme, luciferin luminescence; AID 1963320; Potency, µM (titrated, usually from 32.7 µM), for inactives: at the top dose activity change, negative = inhibition, usual class: inhibitors; shares compounds with FLuc inh-1; further: on the % scale 0 is the no-effect control and ±100 the full control effect; nearly all actives have a fitted effect of over 70% in size
Active calls of the source: *; i = inactive; ? = inconclusive; . = not tested or not shown; [ ] = remark or other dose. Compounds with a hit are over-represented: about 11% of the library has one in this group of screens. Unless noted, the call rests on the fitted dose curve; in most records, active means well fitted curve in the direction sought with a large enough effect; inconclusive means small, poorly fitted or top-dose-only effect, or another doubt; inactive means no such curve, though single readings can be large; an effect the other way counts as inactive or inconclusive. Potency means the concentration at half of the fitted maximal effect.

SMILES | NIH3T3 tox | FLuc inh-1 | NPR1 antag | HEK293 tox | FLuc SDR -ATP | FLuc SDR ATP | FLuc inh-2
O=C(COc1ccccc1Cl)Nc1ccc(-c2nc3ccccc3s2)cc1 | . | . | . | . | 12% | 8% | -5%
Cc1nn2c(c1-c1ccccc1-c1ccccc1)N(Cc1ccc(C(=O)O)s1)CCC2 | -9%[138 µM] | i | 2%[70.6 µM] | ? | . | . | .
O=C(c1cc(-c2ccccc2O)on1)N1CCCCC1 | . | . | . | . | 24% | 16% | ?
CN1CC(=O)N(c2ccc(Cl)cc2)Cc2c(NCC3CC3)ncnc21 | -14% | . | . | 1% | . | . | .
COc1cccc(N2C(=O)NC(=NC3CCCCC3)C23CCN(Cc2ccc(F)cc2)CC3)c1 | 0% | . | . | -15% | . | . | .
O=C(Nc1nc2c(F)cc(F)cc2s1)c1ccc2c(c1)OCCO2 | . | . | . | . | 17% | 15% | 1.8µM*
Cc1c(-c2ccccc2F)[nH]c2ccc(CNC(=O)CC3CCC(=O)N3)cc12 (stereo not drawn) | -28% | 10µM* | 1% | 35µM* | ? | 13% | 9.9µM*
N#Cc1ccc(C(=O)N2C[C@@H](COc3ccccc3)[C@H](C(N)=O)C2)cc1 | 1% | i | -9% | 2% | . | . | .
O=C(Nc1ccccc1)N1CCC(C(=O)N2CCC(N3CCCC3=O)CC2)CC1 | -11% | . | . | 3% | . | . | .
CCOc1cc(C(=O)Nc2ccc(-c3nc4ccccc4s3)cc2Cl)cc(OCC)c1OCC | . | . | . | . | 17% | 12% | ?
CC[C@H]1CN(C(=O)Nc2cccc(OC)c2)CC[C@H]1CC(=O)NCc1cccnc1 | -1%[174 µM] | i | 1%[70.6 µM] | i | . | . | .
O=C(Nc1ccc(F)cc1)C1CCN(C(=O)c2ncn3c2COC(c2ccccc2)C3)CC1 (stereo not drawn) | -31% | 1.6µM* | ? | -30% | 9% | 1.1µM* | 1.8µM*
Cc1ccc(OCc2nc(C3CN(C(=O)c4n[nH]c5ccccc45)C3)no2)cc1 | 20µM* | 8.9µM* | ? | ? | ? | ? | 8.8µM*
COc1ccc2oc(=O)c(C(=O)Nc3cccc(C(=O)O)c3)cc2c1 | . | . | . | . | 12µM* | 0.05µM* | 0.016µM*
CCc1ccc(NC(=O)c2cc3ccccn3n2)cc1 | . | . | . | . | ? | ? | 1.8µM*
CC(CNC(=O)C1CCN(C(=O)c2ncn3c2COC(c2ccccc2)C3)CC1)c1ccccc1 (stereo not drawn) | -21% | 3.5µM* | -14% | -16% | 11% | 1.6µM* | 2.5µM*
Cc1ccc(NC(=O)N2CCCC(c3noc(COc4ccccc4)n3)C2)cc1C (stereo not drawn) | ? | 4µM* | -17% | ? | 25% | 16% | 8.8µM*
COc1ccc(OC)c(CN2CCOc3ccc(C(=O)NCc4ccc(C)cc4)cc3C2)c1 | ? | i | -15% | ? | 13% | 9% | -1%
O=C(O)c1ccc(-c2noc(-c3cccc(Cl)c3)n2)cc1 | . | . | . | . | ? | ? | 7µM*
CCC(C)(C)NC(=O)c1cccc2c1CCN2C(=O)Nc1cccc(C)c1 | -27% | 7.9µM* | -22% | ? | ? | 11µM* | 7.9µM*
Cc1nc(CN(C)Cc2nc(-c3cccc(Cl)c3)oc2C)no1 | ? | i | -8% | -30% | . | . | .
CCCN1CCc2nc(C(=O)Nc3ccccc3)oc2CC1 | . | . | . | . | 20%[49.3 µM] | 18%[49.3 µM] | ?
